Most compounds without a hit are left out; they make up all but 3.5% or so of the library.
Pf apPOL inh: Pf-apPOL inhibitors, biochemical, fluorescence; hit rate 0.25% among 210,000; AID 1794808, 2022; Plasmodium falciparum apicoplast DNA polymerase (apPOL); Recombinant Pf-apPOL, molecular beacon fluorescence, 1.5 h; inhibition, % at 10 µM
mHTT CaM bind: mutant huntingtin-calmodulin interaction inhibitors – biochemical, AlphaScreen, primary screen. P42858. hit rate 3.6% among 190,000. AID 1671202, 2021. AlphaScreen His-mHTT/GST-CaM binding, luminescence. inhibition, % at 15 µM
Large screens that a line does not name were inactive; ! = a repeat was not active. No stated cut-off is given here; in the data, active means inhibition above about 50%; inactive means the rest.

Cc1ccc(N=Cc2nc(-c3ccccc3)oc2O)cc1	none
CN1c2ccccc2C(=O)NC12CCN(C(=O)NCc1ccccc1)CC2	none
Oc1ccc(-c2csc(-c3c[nH]c4ccccc34)n2)cc1O	mHTT CaM bind 99
O=[N+]([O-])C(=C1NCCCN1)C(=C(Cl)Cl)N1CCOCC1	none
CCOC(=O)C1CCC(CNC(=O)N2CC3CCCN3c3ccccc32)CC1 (stereo not drawn)	mHTT CaM bind 66
COc1cccc2c1NC(c1ccc([N+](=O)[O-])cc1)C1CC=CC21 (stereo not drawn)	mHTT CaM bind 70.0
Cn1c(N2CCC(C(=O)Nc3ccc(Cl)cc3)CC2)cc(=O)n(C)c1=O	none
COc1ccccc1C(=O)Nc1ccc(I)cc1	none
CC(=O)N(C1=C(N2CCCCC2)C(=O)c2ccccc2C1=O)c1ccccc1C	none
Cc1ccc(S(=O)(=O)N2CCc3nc(NC(=O)c4cccnc4)sc3C2)cc1	none
CNC(=O)N1CCCN(C2CCN(Cc3ccc(F)cc3)C2=O)CC1 (stereo not drawn)	none
N=c1c(C(=O)NC2CCCCC2)cc2c(=O)n3ccccc3nc2n1CCCN1CCOCC1	none
O=C(O)c1ccc([N+](=O)[O-])c2c1NC(C1CC=CCC1)C1CC=CC21 (stereo not drawn)	none
C#CC(C=CC)OC(=O)c1ccccc1C(=O)O (stereo not drawn)	Pf apPOL inh 53.3 (no result: mHTT CaM bind)
COc1ccc(-c2csc(NC(=O)c3cccs3)n2)cc1	none
Cc1ccccc1-n1nc2c(c1NC(=O)c1ccc([N+](=O)[O-])cc1)CSC2	mHTT CaM bind 84
O=c1cc(C(F)(F)F)[nH]n1-c1ccccc1	none (no result: mHTT CaM bind)
COc1ccc(C(=O)Oc2ccc3c(=O)c(-c4ccc(Br)cc4)coc3c2)cc1OC	none
O=[N+]([O-])c1ccc(S(=O)(=O)CC(Cl)CS(=O)(=O)Cc2ccccc2)cc1 (stereo not drawn)	mHTT CaM bind 100.0
COc1cc(Br)c(CNc2cc(C)ccc2C)cc1OC	none
N#Cc1cccc(NC(=O)CSc2nc3c(c(=O)[nH]2)CN(Cc2ccccc2)CC3)c1	mHTT CaM bind 54
COc1cc(/C=C2/C(=O)N(c3ccc(Cl)c(Cl)c3)N=C2C)cc(OC)c1O	mHTT CaM bind 67.0
Cc1cc(OCC(=O)N2N=C3CCCCC3C2(O)C(F)(F)F)ccc1Cl (stereo not drawn)	mHTT CaM bind 80
CCCC(=O)N1CCc2cn(CC)c3cccc(c23)C1	none
COc1ccc(/C=C2/C(=O)ON=C2C)cc1Cl	none
Cc1ccc(C)c(NC(=O)N2CC3CCCN3c3ccccc32)c1 (stereo not drawn)	none
CC(=O)NCCc1csc(C2CCCN(C(=O)CC3CCCC3)C2)n1 (stereo not drawn)	none
COc1ccc(Oc2c(C)oc3c(CN4CCC(C)CC4)c(O)ccc3c2=O)cc1	none
Cc1ccc(-c2nccn3cc(C(=O)N4CCN(C)CC4)nc23)cc1	none
O=C(Nc1nnc(C2CC2)o1)c1ccc(S(=O)(=O)N2CCCc3ccccc32)cc1	mHTT CaM bind 67.0!
COc1ccc(N2CC(C(=O)NC3CC(O)C(CO)C3)CC2=O)cc1 (stereo not drawn)	none
CC(C)(C)c1cc(C(c2ccccc2O)N2CCOCC2)cc(C(C)(C)C)c1O (stereo not drawn)	mHTT CaM bind 52
Cc1ccc(NC(=O)c2ccc(Br)cc2)c([N+](=O)[O-])c1	none
NC(=O)c1ccccc1NC(=O)COc1ccc(Br)cc1Cl	none
CC1Oc2ccc(N)cc2CN(CC2CCCCC2)C1=O (stereo not drawn)	none
CCCNc1cc(N2CCCC(CCC(=O)NCCc3ccncc3)C2)ncn1 (stereo not drawn)	none
O=C(CSC1CCCC1)N1CCC(c2nnc(-c3ccco3)o2)CC1	mHTT CaM bind 100.0
Cc1cc(NC(=O)c2ccc(Cl)s2)n(-c2nc3c(F)cccc3s2)n1	none
N#C/C(=C\c1ccc(Br)cc1)c1nc(-c2cccs2)cs1	none
CC1=NN(c2ccccc2)C(=O)/C1=C/c1ccc(O)c(Br)c1	mHTT CaM bind 52.0
CCc1cc2c(=O)c(-c3ccc4c(c3)OCCO4)c(CC)oc2cc1O	none
COc1cc(C(CCN2CCCC(C)C2)c2c(OC)cc(OC)c3c(-c4ccccc4)cc(=O)oc23)cc(OC)c1OC (stereo not drawn)	mHTT CaM bind 87.2
Cc1ccsc1/C=C1N=C(/C=C/c2ccc(Cl)cc2)OC\1=O	none
Cc1cccc(N=c2oc3ccc([N+](=O)[O-])cc3cc2C(=O)Nc2nccs2)c1C	none
Cc1cc[n+](C2C(c3ccc(Br)cc3)C(C#N)=C(S)NC2(O)C2CC2)cc1 (stereo not drawn)	mHTT CaM bind 89
CC(C)(C)N=C1Nc2ccccc2NC12CCCN(C(=O)c1cnccn1)C2 (stereo not drawn)	none
O=C(Nc1cc(-c2ccsc2)no1)c1ccc(F)cc1	none
Cc1cc(C)c(NC(=O)CN2C(=O)CC(c3ccccc3)=Nc3cccnc32)c(C)c1	none
O=[N+]([O-])c1cc2c3c(c1)C1C=CCC1CN3CC1CC=CC21 (stereo not drawn)	none
CC(C)Cn1cc2c3c(cccc31)CN(C(=O)c1ccccn1)CC2	mHTT CaM bind 88.3
O=C(Cc1cccc(F)c1)N1CCC2(C1)C(=O)Nc1ccccc12 (stereo not drawn)	none
O=S(=O)(NCc1ccccc1)c1ccc2[nH]c3c(c2c1)CCCCC3	mHTT CaM bind 57
CC(=O)N(C)CC(=O)N1N=C(c2ccc(C)c(C)c2)CC1c1ccc(C)cc1 (stereo not drawn)	mHTT CaM bind 58
Cc1cccc(NC(=O)N2CCC3(CC2)NC(=O)c2ccccc2N3C)c1	none
COc1cccc(C(O)CN2CCN(c3cc(C)ccc3C)CC2)c1 (stereo not drawn)	none
Cc1cc2c(cc1C)NC(CC(=O)Nc1ccccc1C)C(=O)N2 (stereo not drawn)	none
Cc1ccc(S(=O)(=O)Nc2ccc3oc4ccccc4c3c2)cc1[N+](=O)[O-]	mHTT CaM bind 97
CC(=O)NCc1csc(C2CCCN(S(=O)(=O)Cc3ccc(F)cc3Cl)C2)n1 (stereo not drawn)	none
CCOc1cc(CNc2ccc3c(c2)CCC3)ccc1O	mHTT CaM bind 51
CCCC1=NN(c2ccccc2)C(=O)/C1=C\c1cc(Br)c(O)c(OC)c1	mHTT CaM bind 67.0
O=C1CC2(CCN(C(=O)Nc3ccccc3)CC2)Oc2ccccc21	none
O=C(Cc1ccc(Br)cc1)Nc1ccccc1F	none
OCCN(CCO)CC(O)COCC12CC3CC(CC(C3)C1)C2 (stereo not drawn)	mHTT CaM bind 100
COc1cc(NC(=O)c2ccc(Cl)cc2)c(Cl)cc1NC(=O)c1cccc(C)c1	none
COCCn1cc2c3c(cccc31)CN(C(=O)c1ccccc1F)CC2	none
CC(C)CC(C(=O)Nc1cccc(C(F)(F)F)c1)N1C(=O)c2ccccc2C1=O (stereo not drawn)	mHTT CaM bind 57
COc1cccc(C(=O)C=C2NC(=O)CS2)c1	none (no result: mHTT CaM bind)
O=C(ON1C(=O)C2C3C=CC(O3)C2C1=O)c1cccnc1Oc1ccccc1 (stereo not drawn)	Pf apPOL inh 77.2 (no result: mHTT CaM bind)
O=C1OC(c2ccc(Cl)cc2Cl)=N/C1=C\c1ccco1	none
COc1ccc(CN2CC(C(=O)N3CCNc4ccccc4C3)CC2=O)cc1 (stereo not drawn)	none
COc1cc(NC(=O)Cn2c(C)nc3c(c2=O)CCN(Cc2ccccc2)C3)cc(OC)c1	none
CC1=NN(c2cccc(F)c2)C(=O)/C1=C/c1ccc(N(C)C)cc1	none
CCCCCNC(=O)C1CCCN(c2nccc3sccc23)C1 (stereo not drawn)	none
COc1ccc(C2/C=C\CN(CC3CC3)[C@@H](Cc3ccccc3)C(=O)N2Cc2ccc(F)cc2)cc1 (stereo partly drawn)	none
CCN(C(=O)CN1C(=O)NC2(CCCCC2)C1=O)c1ccccc1	none
COc1ccc(C(C#N)N2N=C(C)CC2c2ccccc2)cc1OC (stereo not drawn)	none

From PubChem BioAssay
